# Results as given in PubChem BioAssay.
# Active and inactive are the calls of the source.
# Columns and labels:
# [1] = biological target: Albumin (Bos taurus) (UniProt P02769); assay: compounds binding labelled BSA control protein – biochemical, small-molecule microarray, Alexa647 label, 635/667 nm fluorescence, artefact control for SMM control protein annotation, profiling panel (AID 1118); details: BSA-A647 binding, fluorescence 635 nm, higher = more signal;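 further: score merges 667 nm emission intensity and signal-to-noise per printed compound spot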
# [2] = probe aXIP binding to arrayed compounds – biochemical, NeuroSMM set, 635/667 nm fluorescence, primary screen (AID 1119); details: small-molecule microarray, higher = more signal, called active from +8 up or from −8 down;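 further: probe is the protein aXip251-270 applied at 1 µg/mL to compound-printed slides; binding of probe to printed compounds measured as 667 nm fluorescence plus signal to noise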
# [3] = probe aNOTCH3 binding on compound microarray – biochemical, small-molecule microarray, 635/667 nm fluorescence, primary screen (AID 1120); details: higher = more signal;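 further: probe is a biotin-tagged antibody raised against NOTCH3 rather than NOTCH3 protein; score merges spot fluorescence near 667 nm with spot signal to noise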
# [4] = probe aNOTCH2 binding on compound microarray – biochemical, small-molecule microarray, 635/667 nm fluorescence, primary screen (AID 1121); details: higher = more signal;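 further: score merges feature fluorescence read at 667 nm with its signal to noise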
# [5] = biological target: Carbonic anhydrase 2 (Homo sapiens) (UniProt P00918); assay: compounds binding carbonic anhydrase 2 – biochemical, small-molecule microarray, Alexa647-labelled CAII, profiling panel (AID 1122); details: CAII-A647 binding fluorescence, higher = more signal
# [6] = COS7 lysate on small-molecule microarray, probe aHis, 635 nm (AID 1123); details: COS7 cell lysate, fluorescence, higher = more signal;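 further: z-score combines 667nm fluorescence intensity with signal-to-noise per printed compound spot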
# [7] = probe aLAP1 signal on lysate-treated microarray – cell lysate, small-molecule microarray, COS7 lysate, primary screen (AID 1124); details: probe aLAP1, fluorescence, higher = more signal;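 further: lysate comes from COS7 cells expressing LAP1 and is applied at 0.3 µg/mL; score merges spot fluorescence near 667 nm with signal-to-noise over triplicate slides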
# [8] = tested on: Sam68 (KHDRBS1); assay: compounds binding KHDRBS1 protein – biochemical, small-molecule microarray, 635 nm fluorescence, primary screen (AID 1125); details: higher = more signal;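 further: score merges 667 nm channel intensity with signal to noise over triplicate slides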
# [9] = tested on: Chordin-like protein 2 (CHRDL2); assay: compounds binding chordin-like 2 – biochemical, small-molecule microarray, 635 nm fluorescence, primary screen (AID 1126); details: fluorescence 635 nm, higher = more signal;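 further: printed compound slides probed with Chrdl2 protein at 4 µg/mL for 1 h at 4 C; score merges 667 nm emission intensity with signal to noise over three replicate slides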
# [10] = biological target: Concanavalin-A (Canavalia ensiformis) (UniProt P02866); assay: compounds binding concanavalin A lectin – biochemical, small-molecule microarray, Alexa647 label, 635 nm, artefact control for SMM control protein annotation, primary screen (AID 1127); details: ConA-A647 binding fluorescence, higher = more signal;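 further: z combines 667 nm emission intensity with signal-to-noise across three replicate slides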
# [11] = compounds binding Alexa647 anti-His antibody – biochemical, small-molecule microarray, 635 nm fluorescence, artefact control for SMM control protein annotation, primary screen (AID 1128); details: higher = more signal;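 further: score merges feature fluorescence with signal-to-noise for each printed compound spot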
# [12] = tested on: Human papillomavirus type 1a E7 protein (residues 1-88); assay: HPV1a E7 small-molecule binders, primary screen, biochemical, small-molecule microarray, residues 1-88, 635 nm (AID 1129); details: small-molecule microarray binding, fluorescence 635 nm; higher = more signal
# [13] = biological target: Focal adhesion kinase 1 (Homo sapiens) (UniProt Q05397); assay: PTK2 protein binding on printed compound slides – biochemical, small-molecule microarray, 635/667 nm fluorescence, BSA, DTT, primary screen (AID 1130); details: 635 nm fluorescence, higher = more signal;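 further: composite of spot emission at 667 nm and signal to noise over triplicate slides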
# [14] = tested on: Fibrinogen (Alexa647-labelled); assay: Alexa647-fibrinogen binding to printed small molecules – biochemical, small-molecule microarray, 635/667 nm fluorescence, artefact control for SMM control-protein annotation, profiling panel (AID 1131); details: fibrinogen-A647 binding fluorescence, higher = more signal;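 further: z-score merges 667 nm fluorescence with per-spot signal-to-noise over triplicate slides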
# [15] = biological target: Follistatin (Homo sapiens) (UniProt P19883); assay: FST protein binding to printed compounds – biochemical, small-molecule microarray, 635/667 nm fluorescence, primary screen (AID 1132); details: 635 nm fluorescence, higher = more signal
# [16] = biological target: Fibroblast growth factor 2 (Homo sapiens) (UniProt P09038); assay: basic fibroblast growth factor binding to printed compounds – biochemical, small-molecule microarray, 635/667 nm fluorescence, primary screen (AID 1133); details: FGF2, fluorescence 635/667, higher = more signal
# [17] = JC-1 mitochondrial potential readout, lung cancer cells – cell-based, A549, JC-1 fluorescence, basal, 24 h, 100 nL, profiling panel (AID 1138); details: higher = more signal;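 further: A549 lung adenocarcinoma cells under basal conditions with no added stimulus; test concentration not given here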
# [18] = tested on: Lefty1; assay: Lefty1 protein binding to printed compounds – biochemical, small-molecule microarray, 635/667 nm fluorescence, primary screen (AID 1139); details: fluorescence 635/667, higher = more signal
# [19] = tested on: wheat germ agglutinin (Triticum aestivum), Alexa647-labelled; assay: Alexa647-WGA lectin binding to printed small molecules – biochemical, small-molecule microarray, 635/667 nm fluorescence, artefact control for SMM control-protein annotation, profiling panel (AID 1140); details: WGA-A647 binding, 635 nm fluorescence, higher = more signal;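 further: score merges 667 nm feature emission with signal to noise over triplicate slides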
# [20] = biological target: Luciferin 4-monooxygenase (Photinus pyralis) (UniProt P08659); assay: inhibition of purified Photinus pyralis luciferase – biochemical, luminescence, purified enzyme, 2006 set, primary screen (AID 1141); details: purified firefly luciferase, SteadyGlo luminescence, 30 min; higher = more signal, called active from +8 up or from −8 down;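 further: cell-free assay with purified firefly luciferase at 100 ng per well in PBS; test concentration not given here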
# Luciferin 4-monooxygenase (Photinus pyralis), sequence (P08659 whole entry, looked up): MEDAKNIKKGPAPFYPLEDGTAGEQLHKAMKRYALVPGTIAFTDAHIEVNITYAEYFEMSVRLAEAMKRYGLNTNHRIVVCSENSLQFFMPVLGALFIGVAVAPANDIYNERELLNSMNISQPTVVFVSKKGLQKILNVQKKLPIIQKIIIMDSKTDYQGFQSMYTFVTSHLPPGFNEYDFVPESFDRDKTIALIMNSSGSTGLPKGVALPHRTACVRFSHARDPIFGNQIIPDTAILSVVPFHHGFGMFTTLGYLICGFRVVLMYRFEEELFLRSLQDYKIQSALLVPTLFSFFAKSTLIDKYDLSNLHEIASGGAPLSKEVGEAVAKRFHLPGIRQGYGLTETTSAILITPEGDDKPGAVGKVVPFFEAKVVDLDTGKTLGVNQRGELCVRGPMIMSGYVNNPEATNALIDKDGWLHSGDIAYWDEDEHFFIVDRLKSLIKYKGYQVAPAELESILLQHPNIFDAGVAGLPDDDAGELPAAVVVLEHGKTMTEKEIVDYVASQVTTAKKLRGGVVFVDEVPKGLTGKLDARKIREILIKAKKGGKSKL
# Fibroblast growth factor 2 (Homo sapiens), sequence (P09038 whole entry, looked up): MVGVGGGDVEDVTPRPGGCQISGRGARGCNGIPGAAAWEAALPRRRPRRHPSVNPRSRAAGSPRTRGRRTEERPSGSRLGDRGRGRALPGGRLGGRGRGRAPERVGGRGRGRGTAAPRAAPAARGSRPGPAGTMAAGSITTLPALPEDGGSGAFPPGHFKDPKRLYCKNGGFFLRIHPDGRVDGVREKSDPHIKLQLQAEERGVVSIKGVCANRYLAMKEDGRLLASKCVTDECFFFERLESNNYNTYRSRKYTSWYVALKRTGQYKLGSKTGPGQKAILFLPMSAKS
# Concanavalin-A (Canavalia ensiformis), sequence (P02866 whole entry, looked up): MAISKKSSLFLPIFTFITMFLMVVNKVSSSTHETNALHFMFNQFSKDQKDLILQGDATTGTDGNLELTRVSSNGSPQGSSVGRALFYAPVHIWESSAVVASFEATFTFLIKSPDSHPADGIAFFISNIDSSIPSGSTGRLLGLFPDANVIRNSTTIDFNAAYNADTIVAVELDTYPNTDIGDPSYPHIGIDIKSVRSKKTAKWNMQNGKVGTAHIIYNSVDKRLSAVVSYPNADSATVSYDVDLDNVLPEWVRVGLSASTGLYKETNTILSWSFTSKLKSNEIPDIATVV
# Focal adhesion kinase 1 (Homo sapiens), sequence (Q05397 whole entry, looked up): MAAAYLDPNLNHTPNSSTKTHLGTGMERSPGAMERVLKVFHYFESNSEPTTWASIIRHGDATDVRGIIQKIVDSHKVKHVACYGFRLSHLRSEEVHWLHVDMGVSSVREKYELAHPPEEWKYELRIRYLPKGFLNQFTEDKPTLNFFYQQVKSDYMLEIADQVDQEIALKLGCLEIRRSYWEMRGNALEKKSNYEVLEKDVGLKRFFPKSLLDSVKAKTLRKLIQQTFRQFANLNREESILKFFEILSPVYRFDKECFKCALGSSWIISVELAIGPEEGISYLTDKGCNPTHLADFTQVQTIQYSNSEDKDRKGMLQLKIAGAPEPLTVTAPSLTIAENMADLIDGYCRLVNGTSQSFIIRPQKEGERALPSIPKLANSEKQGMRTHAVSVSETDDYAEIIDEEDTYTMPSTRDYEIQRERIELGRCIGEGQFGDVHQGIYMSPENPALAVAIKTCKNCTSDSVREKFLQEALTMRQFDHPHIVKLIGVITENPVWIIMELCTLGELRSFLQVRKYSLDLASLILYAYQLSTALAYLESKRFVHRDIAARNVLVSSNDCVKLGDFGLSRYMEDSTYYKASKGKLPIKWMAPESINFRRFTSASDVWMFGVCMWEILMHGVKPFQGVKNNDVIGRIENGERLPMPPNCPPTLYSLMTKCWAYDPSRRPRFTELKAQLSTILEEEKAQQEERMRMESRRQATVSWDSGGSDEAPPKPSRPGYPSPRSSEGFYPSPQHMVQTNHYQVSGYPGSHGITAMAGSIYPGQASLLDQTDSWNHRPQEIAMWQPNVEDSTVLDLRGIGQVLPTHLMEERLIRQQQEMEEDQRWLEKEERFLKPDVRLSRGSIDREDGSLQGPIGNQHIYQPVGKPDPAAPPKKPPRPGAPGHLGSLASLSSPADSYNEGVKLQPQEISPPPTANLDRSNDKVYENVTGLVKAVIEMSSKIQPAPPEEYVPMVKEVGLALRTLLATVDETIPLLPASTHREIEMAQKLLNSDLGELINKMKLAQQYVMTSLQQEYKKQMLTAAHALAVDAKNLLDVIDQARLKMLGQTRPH
# Albumin (Bos taurus), sequence (P02769 whole entry, looked up): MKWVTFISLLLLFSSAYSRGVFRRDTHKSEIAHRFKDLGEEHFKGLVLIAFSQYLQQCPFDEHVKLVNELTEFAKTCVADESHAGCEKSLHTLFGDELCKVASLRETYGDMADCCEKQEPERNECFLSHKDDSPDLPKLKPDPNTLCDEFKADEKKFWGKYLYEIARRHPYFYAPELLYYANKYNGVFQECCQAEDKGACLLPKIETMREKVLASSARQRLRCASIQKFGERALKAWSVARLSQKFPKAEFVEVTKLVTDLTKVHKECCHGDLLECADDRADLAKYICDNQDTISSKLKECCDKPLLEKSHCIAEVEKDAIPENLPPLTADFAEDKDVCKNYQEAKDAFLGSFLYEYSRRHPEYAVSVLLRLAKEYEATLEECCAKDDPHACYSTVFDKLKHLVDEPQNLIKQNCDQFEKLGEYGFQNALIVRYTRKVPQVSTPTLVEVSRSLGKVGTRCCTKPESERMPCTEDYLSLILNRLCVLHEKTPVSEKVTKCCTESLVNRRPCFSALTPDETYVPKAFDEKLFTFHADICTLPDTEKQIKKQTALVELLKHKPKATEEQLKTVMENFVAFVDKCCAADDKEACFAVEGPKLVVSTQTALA
# Follistatin (Homo sapiens), sequence (P19883 whole entry, looked up): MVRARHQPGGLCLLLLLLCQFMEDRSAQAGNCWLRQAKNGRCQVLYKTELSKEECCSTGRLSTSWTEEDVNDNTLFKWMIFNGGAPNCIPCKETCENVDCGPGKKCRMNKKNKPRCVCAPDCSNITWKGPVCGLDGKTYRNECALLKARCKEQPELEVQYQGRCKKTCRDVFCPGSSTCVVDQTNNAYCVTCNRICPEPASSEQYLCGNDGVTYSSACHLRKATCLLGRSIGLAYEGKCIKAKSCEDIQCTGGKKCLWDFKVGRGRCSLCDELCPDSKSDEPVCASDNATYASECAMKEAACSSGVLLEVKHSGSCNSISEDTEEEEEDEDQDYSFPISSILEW
Structure (SMILES),composite z-score [1],composite Z-score [2],composite z-score [3],composite z-score [4],composite z-score [5],composite z-score [6],composite z-score [7],composite z-score [8],composite z-score [9],composite z-score [10],composite z-score [11],composite z-score [12],composite z-score [13],composite z-score [14],composite z-score [15],composite z-score [16],z-score [17],composite z-score [18],composite z-score [19],z-score [20]
CCOC(=O)C[C@H]1[C@H](OC(=O)c2ccccc2-c2ccccc2)[C@@H](NC(=O)CC(C)C)c2cc(OCCCO)ccc2N1C(=O)c1ccc2ccccc2n1,0.641,0.675 (inactive),-0.0031,-0.13,0.431,0.578,0.452,0.569,0.224,0.629,-0.123,0.304,0.162,0.335,0.323,0.318,0.488,0.76,0.152,0.365 (inactive)
COc1c(C)cc(-c2cc3c(c(Cc4ccccc4)n2)[Si](C(C)C)(C(C)C)OC3)cc1C,0.0401,-0.014 (inactive),-0.0881,-0.0907,-0.143,0.0246,-0.269,0.0189,0.198,0.0652,0.0134,-0.006,0.212,0.0295,0.308,0.0273,0.0666,0.708,-0.063,0.674 (inactive)
COCC(=C=CC[C@H](O)c1cccc(OCCO)c1)C[C@H](O)c1ccccn1,0.0722,-0.0402 (inactive),-0.004,-0.145,0.778,3.79,0.369,0.52,-0.0575,0.102,0.344,0.273,-0.296,0.521,1.37,0.89,1.07,1.37,0.613,-0.266 (inactive)
C=CCNC(=O)[C@@H]1[C@H]2C(=O)O[C@H](c3ccccc3)[C@H](c3ccccc3)N2[C@H](c2ccccc2OCCO)[C@@]12C(=O)N(C(=O)OCCOC)c1ccc(C#CC3=CCCCC3)cc12,0.706,2.45 (inactive),-0.0699,-0.0664,0.467,1.76,-0.218,1.28,0.741,1.12,1.66,1.19,0.636,0.682,1.01,1.43,-0.663,0.949,0.762,-1.53 (inactive)
CCCCC(CC)C(O)C1C=CC2C(=O)N(c3ccccc3)C(=O)C2N1Nc1ccc([N+](=O)[O-])cc1 (stereo not given),0.985,-0.189 (inactive),0.44,-0.161,0.652,1.86,0.914,1.31,0.0772,1.18,1.48,1.23,0.623,1.04,1.21,0.456,-1.19,0.39,1.02,0.262 (inactive)
NC(=O)N1C(=O)C2C(C1=O)C1C=C(c3ccc(CO)cc3)C2C(C2CC2)N1Cc1sc2ccccc2c1Cl (stereo not given),0.849,0.742 (inactive),0.0225,-0.101,0.468,1.67,0.733,1.31,0.441,1.18,2.42,1.13,-0.159,0.985,0.855,1.62,1.46,1.16,1.12,-2.36 (inactive)
CCOc1cc(C(O)C2C=CC3C(=O)N(C4CCCCC4)C(=O)C3N2Nc2ccc(OC)cc2)ccc1O (stereo not given),0.786,0.764 (inactive),0.208,0.0791,0.441,2.61,0.717,1.28,-0.0164,1.12,0.675,1.19,0.903,0.705,0.846,-0.0785,0.786,0.225,0.686,-0.0537 (inactive)
O=c1cccc(-c2cccc(Cl)c2)o1,0.271,1.25 (inactive),-0.0164,-0.161,-0.0655,0.043,0.275,0.159,0.0809,0.164,0.417,1.11,0.682,0.2,-0.0992,-0.332,0.0374,-0.014,0.11,0.672 (inactive)
COc1ccc(C(O)C2C=CC3C(=O)N(c4ccccc4)C(=O)C3N2Nc2ccc(C#N)cc2)c2ccccc12 (stereo not given),1.07,1.3 (inactive),0.0248,0.0847,0.734,2.48,0.537,1.28,-0.32,1.22,1.67,1.25,0.0632,0.979,0.944,-0.012,-0.616,0.392,1.04,-0.786 (inactive)
C=CCC(OC(C)=O)[C@@H]1[C@@H](N(Cc2cc3ccccc3o2)C(=O)Cc2ccc(F)cc2)c2cc(OCCCO)ccc2N1C(=O)c1ccc2ccccc2n1 (stereo not given in full),0.124,-0.16 (inactive),-0.136,-0.104,-0.183,0.178,0.104,-0.847,0.344,-0.0002,0.055,-0.694,0.0919,0.271,0.147,-0.0144,0.728,-0.189,0.0937,-0.997 (inactive)
C=C1C2CC3C(=C4C(CO[C@@H]4[C@H]4CCCN4S(=O)(=O)c4ccccc4[N+](=O)[O-])C4C(=O)N(C)C(=O)C34)CC2C(=O)N1C (stereo not given in full),0.873,0.79 (inactive),0.0897,-0.078,0.155,0.5,-0.0918,-0.184,0.0301,0.131,-0.382,0.128,0.0722,0.412,0.482,0.425,0.225,0.218,0.337,0.101 (inactive)
